# LmPK inhibitor: qHTS Assay for Inhibitors of Leishmania Mexicana Pyruvate Kinase (LmPK). Q27686. purified LmPK, Kinase-Glo ATP luminescence, 1 h. Potency, µM (doses to about 57.5 µM), for inactives: at the highest dose activity change, negative = inhibition, most hits filed as inhibitors. actives 0.37% (n = 290,000); also: potency is read from the fitted curve at half-maximal effect; % is scaled to controls: 0 for no effect and ±100 for the full control effect
# Target sequence (Q27686 whole entry, looked up): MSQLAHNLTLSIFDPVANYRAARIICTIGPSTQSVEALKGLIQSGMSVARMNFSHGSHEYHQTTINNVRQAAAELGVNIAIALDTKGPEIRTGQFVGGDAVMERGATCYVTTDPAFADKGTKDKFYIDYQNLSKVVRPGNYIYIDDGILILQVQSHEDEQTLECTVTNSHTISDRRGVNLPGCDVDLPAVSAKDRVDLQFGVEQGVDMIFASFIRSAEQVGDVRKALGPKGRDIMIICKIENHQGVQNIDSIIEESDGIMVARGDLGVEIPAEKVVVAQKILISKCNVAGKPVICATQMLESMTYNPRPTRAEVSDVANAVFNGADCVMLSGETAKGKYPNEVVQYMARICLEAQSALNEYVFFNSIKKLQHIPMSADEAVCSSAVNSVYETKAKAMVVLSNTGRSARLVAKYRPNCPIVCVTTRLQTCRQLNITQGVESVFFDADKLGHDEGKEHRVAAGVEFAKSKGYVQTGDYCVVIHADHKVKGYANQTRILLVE
#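 Screened at intermediate enzyme activity to detect both inhibitors and activators: LmPK at 0.1 nM, with a 0.5 nM enzyme column as activation reference. PEP 0.5 mM, ADP 0.1 mM; ATP detected by luminescence after 1 h.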
# Shiga toxin inh: A qHTS for Small Molecule Inhibitors of Shiga Toxin; actives 9.2% (n = 290,000); AID 2315, 2010; inhibition, % at 38.7 µM; Vero cells, Shiga toxin protein synthesis inhibition reporter; in the data active = inhibition mostly above about 28%, no sharp cut-off; inactive = mostly below about 43%; also: 0% is about no effect
# CHX counter: Cycloheximide Counterscreen for Small Molecule Inhibitors of Shiga Toxin. cell reporter, cycloheximide protein synthesis inhibition counterscreen. max response, %. actives 12% (n = 300,000). AID 2314, 2010; in the data active = max response mostly above about 13%, no sharp cut-off; inactive = mostly below about 14%; also: read at 38.3 µM for the half of the compounds with a filed dose; 0% is about no effect
# NS1 inh: qHTS Assay for Inhibitors of Influenza NS1 Protein Function; Potency, µM (doses to about 46.1 µM), for the others: at the highest dose activity, positive = more growth; actives 0.4% (n = 270,000); calls by dose curve; also: potency is read from the fitted curve at half-maximal effect; actives are rising curves; nearly all actives have a fitted effect of over 50% in size
#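 OD600 was taken as the measure of yeast growth restored by compound in an NS1-expressing S. cerevisiae strain. Cells had been washed out of glucose medium and diluted 1:100 into galactose -URA medium, pH 6.0.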
# TbPYK inhibitor: qHTS of Trypanosoma Brucei Inhibitors | TbPYK enzyme, Kinase-Glo Plus ATP luminescence, 45 min | Potency, µM (titrated, usually from 76.8 µM), without a hit: at the highest dose activity, negative = inhibition, most hits filed as inhibitors | pyruvate kinase (Trypanosoma brucei), Q57TT1 | actives 0.12% (n = 410,000) | AID 624173, 2012; also: potency is read from the fitted curve at half-maximal effect; % is scaled to controls: 0 for no effect and ±100 for the full control effect; nearly all actives have a fitted effect of over 50% in size
#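 T. brucei PYK with substrate was exposed to pin-transferred compounds across a concentration series, then started with 130 uM ADP (final). After 45 min at room temperature, Kinase-Glo Plus luminescence was read, normalized and curve-fitted.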
# SARS PLP yeast: qHTS of Yeast-based Assay for SARS-CoV PLP; S. cerevisiae expressing SARS-CoV PLpro, growth rescue; Potency, µM (titrated, usually from 32.9 µM), for the others: at the highest dose activity, positive = growth rescue, actives largely listed as activators; actives 0.19% (n = 330,000); AID 485353, 2010; calls by dose curve; also: potency is read from the fitted curve at half-maximal effect; 0% is about no effect; nearly all actives have a fitted effect of over 55% in size
# * = called active by the depositor; ? = inconclusive; nt = no result given. The entries come from a sample that favours hits as a whole. Unless noted, calls follow the shape of the dose curve; as a rule, active = well fitted curve in the direction sought with a large enough effect; inconclusive = small, poorly fitted or top-dose-only effect, or another doubt; inactive = no such curve, though single readings can be large; an effect the other way counts as inactive or inconclusive.
SMILES,LmPK inhibitor,Shiga toxin inh,CHX counter,NS1 inh,TbPYK inhibitor,SARS PLP yeast
COc1cccc(-c2cc(C(=O)Nc3cccnc3Cl)no2)c1,-3%,10,10,-13%,3%,-1%
O=C(NCCc1ccccc1)c1n[nH]c2ccccc12,-1%,145*,51*,-30%,9%,-2%
CCc1ccc(C(C)NC(=O)c2ccc(F)cc2)cc1 (centres undefined),-1%,20,11,-4%,11%,-3%
Cc1ccc(C(=O)Nc2ccn(Cc3ccc(F)cc3)n2)o1,-1%,56*,25*,-9%,2%,11%
Cc1ccc(F)cc1NC(=O)COC(=O)COc1ccc(C#N)cc1,nt,nt,nt,nt,0%,-3%
COc1ccc(NC(=O)N2CCCc3cc(C)ccc32)c(OC)c1,1%,14,2,-12%,10%,-3%
COc1ccc(C2C(C#N)=C(N)Nc3nc4ccccc4n32)cc1 (centres undefined),-3%,26*,27*,3%,-7%,-3%
O=C(NC1CCCCCCC1)c1cccc(Cl)c1,-4%,64*,40*,-11%,-15%,-3%
COc1ccc(C(=O)CSc2ncn[nH]2)cc1OC,-1%,14,2,5%,-9%,-3%
Cc1ccc(Nc2nc(-c3ccccc3)cs2)nc1,-5%,36,27*,15%,1%,0%
Cc1ccc(C(=O)O/N=C(\N)c2ccccn2)c(Cl)c1,?,nt,-11,-99%,14µM*,-18%
O=C(Cc1ccc(F)cc1)NCc1nc2cccnc2n1Cc1ccc(F)cc1,nt,nt,nt,nt,-5%,nt
CN(CC(=O)Nc1cccc(F)c1)C(=O)c1ccccc1OCC(=O)Nc1cccc(C(F)(F)F)c1,nt,nt,nt,nt,5%,-3%
COc1ccc2c(Cl)c(C(=O)N/N=C3\CCCC(=O)C3)sc2c1,2%,47*,14,31%,2%,-2%
N#CCSc1ccc(-c2nc3ccccc3[nH]2)cn1,25µM*,44*,29*,-6%,0%,-3%
Cc1cccc(-c2nnn3c2nc(NCCc2ccc(S(N)(=O)=O)cc2)c2cc(Cl)ccc23)c1,nt,nt,nt,nt,-1%,nt
CC(C)c1ccc(-c2nnn(CC(=O)N3CCCCC3)n2)cc1,28%,nt,9,15%,4%,2%
S=c1[nH]nc(Cc2ccccc2)n1-c1ccccc1,?,-7,-2,-1%,?,0%
Cc1ccc(C(=O)CSc2ncn[nH]2)cc1,2%,52,20*,-6%,-21%,-10%
CS(=O)(=O)Oc1ccc2c(c1)O/C(=C\c1cccc([N+](=O)[O-])c1)C2=O,2%,29,4,1%,2%,0%
CN(CCOc1ccccc1)C(=O)c1ccc(F)c(S(=O)(=O)N2CCOCC2)c1,nt,nt,nt,nt,-6%,-2%
O=C(Oc1ccccc1/C=C\C(=O)c1cc2ccccc2o1)c1cccc(F)c1,-6%,41*,37*,2%,-1%,-7%
Cc1cccc(-n2ncc3c(NC(C)C)ncnc32)c1,2%,79*,53*,-73%,-3%,-14%
CC(C)(C)N1C(=O)c2ccc(C(=O)NCc3ccco3)cc2C1=O,6%,5,16*,-13%,-9%,-1%
CC(=O)Oc1ccc(-c2cc3ccc(OC(C)=O)cc3oc2=O)cc1,nt,nt,nt,nt,4%,nt
SMILES,LmPK inhibitor,Shiga toxin inh,CHX counter,NS1 inh,TbPYK inhibitor,SARS PLP yeast
Cc1cc2oc(=O)cc(C)c2cc1NC(=O)CCC(=O)O,1%,-3,-2,-9%,-10%,6%
O=C(NCc1cccs1)Nc1ccc2c(c1)OCO2,4%,69*,40*,-1%,1%,-2%
COc1ccc(-n2nc3c(N4CCCC(C(=O)NCc5cccc(F)c5)C4)nnc(C)c3c2C)cc1 (centres undefined),nt,nt,nt,nt,-16%,nt
O=C(CC(Nc1cccc(Cl)c1Cl)C(=O)O)c1ccccc1 (centres undefined),5%,102*,57*,?,-15%,0%
CC(C)(C)C(=O)NC(=S)Nc1ccc(F)cc1,1%,87*,31*,7%,-12%,?
CCOC(=O)[C@]12CCC=C1N(CCC1=CCCCC1)C(=O)[C@H](CC(=O)NCc1cccc3ccccc13)C2,nt,nt,nt,nt,2%,nt
Brc1ccc(/C=N/Nc2nncc(-c3ccccc3)n2)o1,-7%,-8,12,nt,nt,1%
O=C(O)COn1c(-c2ccc(Cl)cc2)nc2ccc(Cl)cc21,0%,87*,15,0%,-1%,0%
CC(=O)Nc1ccc(C(=O)OCC(=O)NC(=O)NC2CCCCC2)cc1,12%,-13,1,-8%,2%,-1%
O=C(COc1cccc2cccnc12)N1CCc2ccccc21,-2%,63*,18*,-6%,1%,-1%
C=CCc1cccc2cc(C(=O)NC3CCCCC3)c(=O)oc12,3%,88*,28,nt,-3%,6%
Cc1sc2c(c1C)C(=O)NC(c1cccc(O)c1)N2 (centres undefined),2%,35,27*,-20%,nt,-4%
Cc1ccc(Cn2c(C(=O)O)c(CNC3CCCCC3)c3ccc(C)cc32)cc1,nt,nt,nt,nt,0%,nt
CCCC(=O)N1CCN(c2nc3ccc(Br)cc3s2)CC1,-6%,46*,44*,-16%,-2%,-10%
Cn1c(=NC(=O)C(C)(C)C)sc2cccc(F)c21,-18%,58*,13,-6%,0%,1%
c1ccc(-c2nn[nH]n2)c(Nc2cccc3c2CCCC3)c1,nt,-5,-4,nt,nt,nt
Cc1nn(-c2ccccc2)c2[nH]c(=O)cc(C(F)F)c12,nt,nt,nt,nt,7%,-6%
Cc1cc(NC(=O)NC(=O)c2ccc(F)cc2F)n[nH]1,-8%,43*,19*,-1%,3%,0%
COc1ccc(-n2ncc3c(Nc4cccc(C)c4)ncnc32)cc1,10%,109*,15*,-6%,2%,3%
Cc1cccc(-c2nsc(SCC(=O)NCC3CCCO3)n2)c1 (centres undefined),3%,91*,44*,nt,-10%,-1%
Cc1nnc(SCC(=O)Nc2ccccc2F)n1Cc1ccco1,2%,12,7,3%,-2%,5%
COc1cccc2c1O/C(=N\O)C(C(=O)Nc1ccc(C)cc1)C2 (centres undefined),-2%,22,13*,-4%,-4%,-3%
O=C(Nc1ccc(F)cc1)c1ccccc1F,-16%,114*,42*,-12%,-6%,nt
Cc1ccc(-n2nnc(-c3nccs3)n2)cc1,14µM*,-17,1,-9%,?,-2%
NC(=O)CSc1nc2ccc(NC(=O)COc3ccccc3)cc2s1,nt,nt,nt,nt,7%,nt
COc1ccc(C(=O)N2CCC(C(=O)N3CCN(Cc4ccccc4)CC3)CC2)cc1,7%,-5,-1,-17%,0%,6%

# Bioassay records: PubChem, National Center for Advancing Translational Sciences (NCATS)
